Calls of active or inactive are those of the source. Unless noted, no rule for the calls is given here.
Key:
[1] = test system: XIP peptide (Xip251-270) binding; assay: small-molecule binders of XIP peptide, primary screen, biochemical, small-molecule microarray, fluorescence 635/667 nm, 0.1 µg/mL protein (AID 1182); settings: fluorescent protein binding, 635 nm, higher = more signal, called active from +8 up or from −8 down
[2] = test system: XIP peptide (Xip251-270); assay: small-molecule binders of XIP peptide, primary screen, biochemical, small-molecule microarray, fluorescence 635/667 nm, 0.5 µg/mL protein (AID 1183); settings: small-molecule microarray binding, fluorescence 635 nm; higher = more signal
[3] = Plasmodium falciparum growth inhibition, primary screen, strain 3D7, DAPI fluorescence, 100 nL (AID 1184);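 also: parasites grown inside human red blood cells in medium with human serum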; settings: P. falciparum 3D7 growth, 3 d, higher = more signal
[4] = target: Homeobox protein Hox-A13 (Mus musculus) (UniProt Q62424); assay: inhibitors of HoxA13-DNA binding, primary screen, biochemical, fluorescence polarization, labeled oligonucleotide (AID 1185); settings: 15 min, higher = more signal, called active from +8 up or from −8 down
[5] = inhibitors of hydroxyurea-induced Chk1 phosphorylation, primary screen, imaging, HeLa, phospho-Chk1 antibody, percent positive cells (AID 1186); settings: hydroxyurea-induced phospho-Chk1 immunofluorescence imaging, higher = more signal
[6] = inhibitors of hydroxyurea-induced Chk1 phosphorylation, primary screen, imaging, HeLa, phospho-Chk1 nuclear intensity (AID 1187); settings: hydroxyurea-induced phospho-Chk1 immunofluorescence imaging, higher = more signal

Sequence of Homeobox protein Hox-A13 (Mus musculus) (Q62424 whole entry, looked up): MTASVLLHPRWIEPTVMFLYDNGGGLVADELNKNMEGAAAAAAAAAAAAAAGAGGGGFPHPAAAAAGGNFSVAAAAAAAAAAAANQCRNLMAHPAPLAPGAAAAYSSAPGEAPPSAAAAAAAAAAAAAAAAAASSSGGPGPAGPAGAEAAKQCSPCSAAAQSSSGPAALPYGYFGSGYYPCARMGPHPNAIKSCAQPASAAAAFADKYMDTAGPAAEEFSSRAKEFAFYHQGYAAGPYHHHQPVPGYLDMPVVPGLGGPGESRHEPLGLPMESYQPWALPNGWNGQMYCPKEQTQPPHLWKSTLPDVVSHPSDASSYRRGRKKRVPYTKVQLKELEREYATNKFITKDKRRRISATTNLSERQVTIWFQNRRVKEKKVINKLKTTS

SMILES	composite z-score [1]	composite z-score [2]	z-score [3]	z-score [4]	z-score [5]	z-score [6]
Cc1ccc(S(=O)(=O)c2cc3oc2CC[C@@H](CO)NC(=O)N(C)Cc2cn(nn2)C[C@H](Cc2ccccc2)NC3=O)cc1	-0.126 (inactive)	-0.612	-0.746	-4.42 (inactive)	-0.131 (inactive)	-0.0334 (inactive)
CCOC(=O)C[C@H]1[C@H](OC(=O)c2ccccc2-c2ccccc2)[C@@H](NC(=O)c2ccc(-c3ccccc3)cc2)c2cc(OCCCO)ccc2N1C(=O)Cc1ccc(OC)cc1	0.617 (inactive)	0.222	0.561	-2.32 (inactive)	0.663 (inactive)	0.241 (inactive)
COC(=O)[C@H]1[C@@H]2COc3ccccc3[C@H]2N[C@H]1C(=O)OC	0.22 (inactive)	0.522	0.535	-0.726 (inactive)	-0.953 (inactive)	-0.134 (inactive)
O=C(NCc1ccccc1)c1ccc(Br)cc1[N+](=O)[O-]	0.103 (inactive)	0.0871	2.11	0.513 (inactive)	0.225 (inactive)	0.119 (inactive)
O=C1C[C@@](C(=O)NCCN2CCOCC2)(c2ccc([N+](=O)[O-])cc2)[C@@H](c2ccc(CO)cc2)N1C1CCCCC1	1.01 (inactive)	0.818	-1.6	-4.21 (inactive)	-0.0132 (inactive)	0.434 (inactive)
O=C1O[C@@H](c2ccccc2)[C@@H](c2ccccc2)N2[C@@H](c3ccc(OCCO)cc3)[C@]3(C(=O)Nc4ccc(C#CCCO)cc43)[C@@H](C(=O)N3CCN(c4ncccn4)CC3)[C@H]12	0.42 (inactive)	0.721	-2.03	-0.282 (inactive)	0.396 (inactive)	0.92 (inactive)
C=CCNC(=O)[C@H]1[C@@H]2C(=O)O[C@@H](c3ccccc3)[C@@H](c3ccccc3)N2[C@@H](c2ccc(O)cc2)[C@]12C(=O)Nc1ccc(C#CCNC(N)=O)cc12	0.342 (inactive)	0.0866	-0.491	-2.56 (inactive)	0.191 (inactive)	0.424 (inactive)
O=C(NCC(O)CO)[C@]1(Cc2ccccc2)N=C(c2ccc(OCCCO)cc2)O[C@@H]1c1ccccc1 (some centres not stated)	1.61 (inactive)	0.776	-1.62	-4.2 (inactive)	-0.707 (inactive)	-0.655 (inactive)
N#Cc1ccc(NN2C(C(O)c3ccc(I)cc3)C=CC3C(=O)N(c4ccccc4)C(=O)C32)cc1 (configuration not stated)	0.816 (inactive)	0.464	0.175	-1.01 (inactive)	-0.308 (inactive)	0.145 (inactive)
Cc1ccc(N2C(=O)c3ccccc3[C@](C)(C(=O)O)[C@@H]2c2ccc(CO)cc2)nc1	-0.235 (inactive)	-1.16	-0.63	-0.0226 (inactive)	0.153 (inactive)	0.522 (inactive)
C=C(COC)/C(=C/C[C@@H](OC(=O)c1ccncc1)c1ccc(OCCO)cc1)c1cc(C(=O)OC)ccc1OC	1.08 (inactive)	0.749	-2.98	-4.62 (inactive)	-0.252 (inactive)	0.535 (inactive)
CCOC(=O)C1=CC[C@@H](c2ccc(-c3ccc(OCc4ccccc4)cc3)c(OC)c2)N(S(=O)(=O)c2ccc(C)cc2)[C@H]1c1ccccc1	0.525 (inactive)	0.6	-1.94	-0.242 (inactive)	-1.04 (inactive)	-0.995 (inactive)
CO[C@H]1O[C@H](CO)[C@@H](OC(=O)Nc2ccc3c(c2)OCO3)[C@H](OC(=O)Nc2ccccc2)[C@@H]1OC(=O)Nc1ccccc1	1.06 (inactive)	0.649	-1.76	-5.39 (inactive)	0.171 (inactive)	0.889 (inactive)
COCCOC(=O)N1C(=O)[C@@]2(c3cc(C#CCCO)ccc31)[C@H](c1ccc(OCCO)cc1)N1[C@H](c3ccccc3)[C@H](c3ccccc3)OC(=O)[C@H]1[C@@H]2C(=O)NC[C@H](O)c1ccccc1	0.405 (inactive)	0.765	-2.1	-1.24 (inactive)	-0.234 (inactive)	-0.341 (inactive)
C=CCN1C(=O)[C@]2(O[C@H](CCn3cc(CCO)nn3)[C@@H]([Si](C)(C)c3ccc(OC)cc3)[C@@H]2C)c2cc(NC(=O)c3ccc(OC)cc3)ccc21	1.02 (inactive)	0.18	-2.84	-4.21 (inactive)	-0.798 (inactive)	-0.823 (inactive)
C=C(C(=O)CC[C@H](OC(=O)c1ccccc1-c1ccccc1C(=O)O)c1ccc(CO)o1)C(C)C	0.161 (inactive)	0.697	-0.241	-6.22 (inactive)	0.38 (inactive)	0.239 (inactive)
COC(=O)[C@@]1(Cc2ccccc2CN=[N+]=[N-])N=C(c2ccc(OCCCO)cc2)O[C@H]1c1ccccc1N=[N+]=[N-]	0.413 (inactive)	0.653	-1.94	0.683 (inactive)	0.0586 (inactive)	0.0586 (inactive)
COC(=O)C[C@H]1O[C@]2(C(=O)N(Cc3ccccc3)c3ccc(I)cc32)[C@@H](C)[C@@H]1[Si](C)(C)c1ccc(OC)cc1	-0.0923 (inactive)	-0.0988	-3.07	1.04 (inactive)	-0.504 (inactive)	-0.584 (inactive)
NC(=O)[C@H]1[C@@H]2C(=O)O[C@@H](c3ccccc3)[C@@H](c3ccccc3)N2[C@@H](c2ccc(O)cc2)[C@]12C(=O)Nc1ccc(C#CCCO)cc12	-0.0876 (inactive)	-0.413	-0.629	-5.7 (inactive)	-0.0158 (inactive)	-0.651 (inactive)
C[N+](C)(C)CCCC[C@@H]1NC(=O)[C@H]2C[C@@H](C(=O)NCc3ccc(F)cc3)[C@@H](c3cccc(OCCO)c3)N2C1=O	1.61 (inactive)	0.675	0.13	-1.22 (inactive)	0.06 (inactive)	0.274 (inactive)
O=C1NC(=O)C2C1C=CC(C(O)C=Cc1ccc([N+](=O)[O-])cc1)N2Nc1ccccn1 (configuration not stated)	0.433 (inactive)	0.792	-0.304	-1.88 (inactive)	-0.746 (inactive)	-0.987 (inactive)
CO[C@H]1O[C@H](CO)[C@@H](OC(=O)CCc2ccccc2)[C@@H]2OC(=O)[C@H](Cc3cccc(Br)c3)C/C=C/C[C@@H](Cc3cccc(Br)c3)C(=O)O[C@@H]12	0.0304 (inactive)	-0.107	-1.84	-2.42 (inactive)	-0.962 (inactive)	-1.1 (inactive)
C=C(COC)/C(=C/C[C@@H](OC(C)=O)c1cccc(OCCO)c1)c1cc(C(=O)OC)ccc1OC	-0.496 (inactive)	-0.5	-2.56	-4.24 (inactive)	-0.8 (inactive)	-0.95 (inactive)
O=C1C2C=CC(C(O)c3ccccc3)N(n3cnnc3)C2C(=O)N1Cc1ccccc1 (configuration not stated)	-0.377 (inactive)	-0.179	0.454	-2.02 (inactive)	-1.25 (inactive)	-1.21 (inactive)
COc1ccc(C(=O)Nc2ccc(CN3C(=O)[C@]4(O[C@H](CCn5cc(CCO)nn5)[C@@H]([Si](C)(C)c5ccc(OC)cc5)[C@@H]4C)c4ccccc43)cc2)cc1	-0.154 (inactive)	0.621	-2.78	-3.55 (inactive)	0.188 (inactive)	0.686 (inactive)
CCCC[C@H]1OB(O)C[C@H]2C1=C(COC)C[C@H]1C(=O)N(Cc3ccccc3)C(=O)[C@H]12	0.2 (inactive)	0.0845	-0.386	-6.5 (inactive)	-0.669 (inactive)	-0.331 (inactive)
CCCC[C@@H]1C[C@H]1[C@@H](NC(=O)c1ccccc1)c1ccccc1C(F)(F)F	0.715 (inactive)	0.193	-1.19	2.99 (inactive)	0.726 (inactive)	0.542 (inactive)

— PubChem BioAssay
